The full list was thinned out, with the strongest signals kept by preference.
Experiments:
Assay in all cases: glycan array binding signal (z-score within array); higher = stronger binding
Conditions in all cases: glycan notation: IUPAC condensed, linker removed
[1] = target: GalNAc3S(b1-4)[Fuc(a1-3)]GlcNAc
How it was run: (§1)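 From the Consortium for Functional Glycomics database, 3228 arrays were curated, keeping only those whose protein sequence was available. Binding is given as a within-array Z-score averaged across arrays sharing a protein sequence and across linkers. Negative Z-scores can be read as non-binding.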

[2] = target: GlcNAc(b1-2)[GlcNAc(b1-4)]Man(a1-3)[GlcNAc(b1-4)][GlcNAc(b1-2)Man(a1-6)]Man(b1-4)GlcNAc(b1-4)GlcNAc
How it was run: as §1

[3] = target: GlcNAc(b1-3)Gal(b1-4)GlcNAc(b1-2)Man(a1-3)[GlcNAc(b1-3)Gal(b1-4)GlcNAc(b1-2)Man(a1-6)]Man(b1-4)GlcNAc(b1-4)[Fuc(a1-6)]GlcNAc
How it was run: as §1

[4] = target: GlcNAc(b1-3)Gal(b1-4)GlcNAc(b1-2)[GlcNAc(b1-3)Gal(b1-4)GlcNAc(b1-6)]Man(a1-6)[GlcNAc(b1-3)Gal(b1-4)GlcNAc(b1-2)Man(a1-3)]Man(b1-4)GlcNAc(b1-4)GlcNAc
How it was run: as §1

[5] = target: Man(a1-2)Man(a1-6)[Man(a1-3)]Man(a1-6)[Man(a1-2)Man(a1-2)Man(a1-3)]Man(b1-4)GlcNAc(b1-4)GlcNAc
How it was run: as §1

Man(a1-3)[Man(a1-6)]Man = target: Man(a1-3)[Man(a1-6)]Man
How it was run: as §1

MurNAc(b1-4)GlcNAc = target: MurNAc(b1-4)GlcNAc
How it was run: as §1

[6] = target: Neu5Ac(a2-3)Gal(b1-3)[Fuc(a1-4)]GlcNAc(b1-3)Gal(b1-4)[Fuc(a1-3)]GlcNAc
How it was run: as §1

[7] = target: Neu5Ac(a2-3)Gal(b1-3)[GlcNAc(b1-6)]GalNAc
How it was run: as §1

[8] = target: Neu5Ac(a2-3)Gal(b1-4)GlcNAc(b1-3)Gal(b1-4)GlcNAc(b1-2)Man(a1-3)[Neu5Ac(a2-3)Gal(b1-4)GlcNAc(b1-3)Gal(b1-4)GlcNAc(b1-2)Man(a1-6)]Man(b1-4)GlcNAc(b1-4)GlcNAc
How it was run: as §1

[9] = target: Neu5Ac(a2-3)Gal(b1-4)GlcNAc(b1-3)Gal(b1-4)GlcNAc(b1-3)GalNAc
How it was run: as §1

[10] = target: Neu5Ac(a2-3)Gal(b1-4)GlcNAc6S
How it was run: as §1

[11] = target: Neu5Ac(a2-3)Gal(b1-4)[Fuc(a1-3)]GlcNAc6S
How it was run: as §1

[12] = target: Neu5Ac(a2-3)Gal6S(b1-4)GlcNAc
How it was run: as §1

[13] = target: Neu5Ac(a2-3)[Neu5Ac(a2-6)]GalNAc
How it was run: as §1

[14] = target: Neu5Ac(a2-6)Gal(b1-4)GlcNAc(b1-2)Man(a1-3)[Neu5Ac(a2-6)Gal(b1-4)GlcNAc(b1-2)Man(a1-6)]Man(b1-4)GlcNAc(b1-4)[Fuc(a1-6)]GlcNAc
How it was run: as §1

[15] = target: Neu5Ac(a2-6)Gal(b1-4)GlcNAc(b1-2)[Neu5Ac(a2-6)Gal(b1-4)GlcNAc(b1-4)]Man(a1-3)[GlcNAc(b1-4)][Neu5Ac(a2-6)Gal(b1-4)GlcNAc(b1-2)[Neu5Ac(a2-6)Gal(b1-4)GlcNAc(b1-6)]Man(a1-6)]Man(b1-4)GlcNAc(b1-4)GlcNAc
How it was run: as §1

[16] = target: Neu5Ac(a2-6)Gal(b1-4)GlcNAc(b1-3)Gal(b1-4)GlcNAc
How it was run: as §1

[17] = target: Neu5Ac(a2-6)Gal(b1-4)GlcNAc(b1-3)Gal(b1-4)GlcNAc(b1-2)Man(a1-3)[Neu5Ac(a2-6)Gal(b1-4)GlcNAc(b1-3)Gal(b1-4)GlcNAc(b1-2)Man(a1-6)]GalNAc
How it was run: as §1

[18] = target: Neu5Ac(a2-6)Gal(b1-4)GlcNAc(b1-3)Gal(b1-4)GlcNAc(b1-3)Gal(b1-4)GlcNAc(b1-2)Man(a1-3)[Neu5Ac(a2-6)Gal(b1-4)GlcNAc(b1-3)Gal(b1-4)GlcNAc(b1-3)Gal(b1-4)GlcNAc(b1-2)Man(a1-6)]GalNAc
How it was run: as §1

[19] = target: Neu5Ac(b2-6)Gal(b1-4)GlcNAc
How it was run: as §1

[20] = target: Neu5Gc(a2-8)Neu5Gc(a2-3)Gal(b1-4)GlcNAc(b1-3)Gal(b1-4)GlcNAc
How it was run: as §1

B1: DC-Sign-R (Homo sapiens), Q9H2X3 (protein)
chain: MSDSKEPRVQQLGLLEEDPTTSGIRLFPRDFQFQQIHGHKSSTGCLGHGALVLQLLSFMLLAGVLVAILVQVSKVPSSLSQEQSEQDAIYQNLTQLKAAVGELSEKSKLQEIYQELTQLKAAVGELPEKSKLQEIYQELTRLKAAVGELPEKSKLQEIYQELTRLKAAVGELPEKSKLQEIYQELTRLKAAVGELPEKSKLQEIYQELTELKAAVGELPEKSKLQEIYQELTQLKAAVGELPDQSKQQQIYQELTDLKTAFERLCRHCPKDWTFFQGNCYFMSNSQRNWHDSVTACQEVRAQLVVIKTAEEQNFLQLQTSRSNRFSWMGLSDLNQEGTWQWVDGSPLSPSFQRYWNSGEPNNSGNEDCAEFSGSGWNDNRCDVDNYWICKKPAACFRDE
Question: With B1 as the binder, how does the “glycan array binding signal (z-score)” value [1] read?
Answer: -0.794

Question: And the “glycan array binding signal (z-score)” value [2]?
Answer: 2.91

Question: What about the “glycan array binding signal (z-score)” value [3] of the same binder?
Answer: 0.094

Question: What about the “glycan array binding signal (z-score)” value [4] of the same binder?
Answer: 2.48

Question: And the “glycan array binding signal (z-score)” value [5]?
Answer: -0.019

Question: And the “glycan array binding signal (z-score)” value (Man(a1-3)[Man(a1-6)]Man)?
Answer: -0.857

Question: And the “glycan array binding signal (z-score)” value (MurNAc(b1-4)GlcNAc)?
Answer: 0.448

Question: What about the “glycan array binding signal (z-score)” value [6] of the same binder?
Answer: -0.503

Question: And the “glycan array binding signal (z-score)” value [7]?
Answer: 2.7

Question: And the “glycan array binding signal (z-score)” value [8]?
Answer: 1.11

Question: What about the “glycan array binding signal (z-score)” value [9] of the same binder?
Answer: 2.49

Question: What about the “glycan array binding signal (z-score)” value [10] of the same binder?
Answer: -0.795

Question: And the “glycan array binding signal (z-score)” value [11]?
Answer: -0.531

Question: And the “glycan array binding signal (z-score)” value [12]?
Answer: -0.255

Question: And the “glycan array binding signal (z-score)” value [13]?
Answer: 0.964

Question: What about the “glycan array binding signal (z-score)” value [14] of the same binder?
Answer: -0.156

Question: What about the “glycan array binding signal (z-score)” value [15] of the same binder?
Answer: 3.11

Question: What about the “glycan array binding signal (z-score)” value [16] of the same binder?
Answer: -0.464

Question: And the “glycan array binding signal (z-score)” value [17]?
Answer: 4.44

Question: What about the “glycan array binding signal (z-score)” value [18] of the same binder?
Answer: 2.81

Question: What about the “glycan array binding signal (z-score)” value [19] of the same binder?
Answer: 3.63

Question: And the “glycan array binding signal (z-score)” value [20]?
Answer: 1.55
